In the library only some 3.6% were active in any assay of this set; here they are far more common.
Peg3 prom inh: inhibitors of Peg3 promoter; 360,000 tested, 1.7% active; AID 588405; inhibition, % at 20 µM; HeLa PEG-Prom luciferase reporter, luminescence, overnight;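 active = inhibition of at least 50% at 20 µM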
HSP90 refold inh: inhibitors of HSP90 luciferase refolding in rabbit reticulocyte lysate | inhibition, % at 5.6 µM | luciferase refolding luminescence, 3 h | 290,000 tested, 0.91% active | AID 1789;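 active = inhibition above the screen-wide mean plus 3 SD, computed separately per campaign, cut at about 16% in these data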;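 note: inhibitors lower the luminescence because luciferase stays unfolded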
LGR2 antag: Drosophila LGR2 receptor signaling inhibition | HEK293 LGR2, CRE-luciferase, bursicon-stimulated, 4 h | 380,000 tested, 0.35% active | inhibition, % at 9.99 µM;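 active = drop in luminescence signal, shown as inhibition above about 50% in the replicate tests, limit read from the data, passing the limit was not always enough; inconclusive = probably only some replicates passing the limit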;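 note: agonist challenge used bursicon conditioned medium at about half maximal strength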
Mdm2-MdmX inh: human Mdm2/MdmX binding inhibition; O15151+Q00987; SaOS-2 split-luciferase Mdm2/MdmX complementation, luminescence; inhibition, % at 8 µM; 330,000 tested, 3% active;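 active = inhibition of at least 50% at 8 µM in the primary screen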
Target sequence (O15151 whole entry, looked up): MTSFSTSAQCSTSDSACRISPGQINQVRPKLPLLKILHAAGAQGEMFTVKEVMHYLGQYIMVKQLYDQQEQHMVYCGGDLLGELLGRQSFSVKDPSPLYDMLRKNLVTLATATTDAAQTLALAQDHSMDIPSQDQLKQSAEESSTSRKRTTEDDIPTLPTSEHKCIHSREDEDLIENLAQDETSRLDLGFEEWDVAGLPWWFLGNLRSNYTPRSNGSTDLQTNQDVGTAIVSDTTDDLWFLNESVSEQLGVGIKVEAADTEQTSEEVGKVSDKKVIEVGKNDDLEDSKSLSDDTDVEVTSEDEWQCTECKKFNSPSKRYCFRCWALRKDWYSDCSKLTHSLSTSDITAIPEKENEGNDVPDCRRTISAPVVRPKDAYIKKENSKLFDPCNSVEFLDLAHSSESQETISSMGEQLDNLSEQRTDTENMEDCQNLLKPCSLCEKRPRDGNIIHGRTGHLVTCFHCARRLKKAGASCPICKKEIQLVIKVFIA
Target sequence (Q00987 whole entry, looked up): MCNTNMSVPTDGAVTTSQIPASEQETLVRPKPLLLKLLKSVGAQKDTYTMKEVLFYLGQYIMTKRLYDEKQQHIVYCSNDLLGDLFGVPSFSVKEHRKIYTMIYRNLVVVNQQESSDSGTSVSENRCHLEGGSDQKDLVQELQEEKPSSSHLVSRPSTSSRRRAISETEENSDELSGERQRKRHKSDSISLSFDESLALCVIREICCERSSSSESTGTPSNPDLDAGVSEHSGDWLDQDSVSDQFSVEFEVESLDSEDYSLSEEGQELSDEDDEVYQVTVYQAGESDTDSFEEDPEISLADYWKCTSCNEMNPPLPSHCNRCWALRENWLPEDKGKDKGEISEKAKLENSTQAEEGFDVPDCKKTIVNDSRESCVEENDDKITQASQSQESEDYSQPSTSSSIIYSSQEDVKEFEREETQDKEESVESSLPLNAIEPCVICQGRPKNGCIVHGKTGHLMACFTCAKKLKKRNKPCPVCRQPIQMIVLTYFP
KKLEB cytotox: counter-screen for CF NF-kB inhibitors: cytotoxicity. KKLEB CF airway cells viability, ATPlite luminescence, overnight; hits give low values; cells stimulated with P. aeruginosa culture filtrate. activity change (cytotoxicity), % at 5 µM. 360,000 tested, 0.36% active;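 active = corrected activity change at or below -50% at 5 µM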
CF NFkB inh: blocks PAF-induced NF-kB reporter in cystic fibrosis cells. KKLEB NF-kB-GFP reporter, GFP fluorescence overnight. inhibition, % at 5 µM. 360,000 tested, 0.86% active. AID 588850;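 active = at least 50% inhibition at 5 µM, scaled per plate between neutral and stimulator controls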;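 note: PAF is a Pseudomonas aeruginosa culture filtrate used as stimulus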
Mdm2 MdmX conf: confirmation of human Mdm2/MdmX interaction inhibitors; shares compounds with Mdm2-MdmX inh; Mdm2-MdmX binding, luminescent assay; inhibition, % at 8 µM; 10,000 tested, 55% active; AID 489028; in the data active = inhibition above about 40%
FLuc counter: full-length luciferase inhibition in Mdm2/MdmX counter-screen; SaOS-2 full-length luciferase counterscreen, luminescence; shares compounds with Mdm2-MdmX inh; 6,200 tested, 77% active; inhibition, % at 8 µM;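 active = mean inhibition at 8 µM reaching about 37%, which flags the compound as non-specific, limit read from the data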;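 note: p53-null SaOS-2 cells with luciferase driven by a doxycycline-inducible promoter; compound on cells about two nights before reading with doxycycline added after day one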
Numbers stand for hits; 0 = inactive; ? = inconclusive; - = no result given.

SMILES	Peg3 prom inh	HSP90 refold inh	LGR2 antag	Mdm2-MdmX inh	KKLEB cytotox	CF NFkB inh	Mdm2 MdmX conf	FLuc counter
C[C@@H]1CCCCO[C@@H](CN(C)S(=O)(=O)c2cccs2)[C@H](C)CN([C@@H](C)CO)C(=O)c2cc(NS(=O)(=O)c3cn(C)cn3)ccc2O1	-	-	0	-	-	-	-	-
Cc1ccc(C(=O)N/C(=C/c2ccc(-c3ccc([N+](=O)[O-])cc3)o2)C(=O)NCCCN(C)C)cc1	109.2	-	-	63.6	0	0	0	-
CC=Cc1ccc2n(c1=O)C[C@H]1[C@H](CO)[C@@H](C(=O)NCc3ccncn3)N(C(=O)C3CCCC3)[C@@H]21 (mixture of isomers)	-	-	0	-	-	-	-	-
C[C@H](CO)N1C[C@H](C)[C@H](CN(C)Cc2ccccc2)Oc2c(NS(=O)(=O)c3ccc(F)cc3)cccc2C1=O	-	-	0	-	-	-	-	-
COc1ccc([C@H]2CC(=O)C=C(c3cc(Br)ccc3OC)C2)cc1	0	-	0	50.0	0	0	43.8	46.6
CCC1CSC(Nc2ccc(C(=O)/C=C/c3ccc(Br)cc3)cc2)=N1 (stereo unspecified)	0	0	0	59	0	0	0	-
C[C@@H]1CN([C@H](C)CO)C(=O)Cc2cc(NC(=O)Nc3ccc4c(c3)OCO4)ccc2O[C@H]1CN(C)CC1CC1	-	-	0	-	-	-	-	-
CN1CCC(=C2c3ccccc3CCc3sccc32)CC1	0	0	-	60	0	0	0	-
C=C1C(=O)C=C[C@]2(C)C[C@@H]3OC(=O)[C@](C)(O)[C@H]3C[C@@H]12	90.7	-	0	73.4	0	0	47.4	0
O=C(/C(=C/c1ccc(Cl)cc1)c1nc2ccccc2[nH]1)c1cccs1	106	0	-	81	-61	98	100	51
COc1ccc(/C=N/NC(=O)c2ccc3c(c2)OCCO3)cc1[N+](=O)[O-]	0	0	0	0	0	0	-	-
C[C@@H]1CN([C@@H](C)CO)C(=O)c2cc(NC(=O)NC3CCCCC3)ccc2O[C@@H](C)CCCCO[C@H]1CN(C)CC1CCCCC1	-	-	0	-	-	-	-	-
C[C@H](CO)N1C[C@H](C)[C@H](CN(C)Cc2ccc(C(=O)O)cc2)Oc2ccc(NC(=O)Nc3ccc4c(c3)OCO4)cc2C1=O	-	-	0	-	-	-	-	-
CCc1ccc2c(c1)C1(NN=C(c3ccc(C)cc3)S1)C(=O)N2 (stereo unspecified)	0	0	-	74.3	0	0	67.8	63.2
Cc1ccc(NS(=O)(=O)c2ccc(Cl)c(C(=O)Nc3ccccc3-c3nc4ccccc4[nH]3)c2)cc1C	0	0	0	60.6	0	55.5	77.4	50.9
Cc1c(CCOC(=O)c2cc([N+](=O)[O-])cc([N+](=O)[O-])c2)sc[n+]1CC(=O)c1ccccc1	0	0	-	0	0	0	-	-
C[C@@H]1CN([C@H](C)CO)C(=O)Cc2cc(NC(=O)C3CCCCC3)ccc2O[C@H]1CN(C)C(=O)NC1CCCCC1	-	-	0	-	-	-	-	-
CCCc1cc(-c2[nH]ncc2-c2ccc3c(c2)OCCCO3)c(O)cc1OC	-	0	-	-	-	-	-	-
CCCC(=O)OC/C(O)=C(\C#N)c1nc2ccccc2[nH]1	0	0	0	0	0	0	-	-
O=C1Nc2cc(C(=O)NCCCN3CCOCC3)ccc2S/C1=C/c1cccc(Cl)c1	107	0	0	73	0	0	0	-
O=C(Nc1ccccc1[N+](=O)[O-])C1=C(O)CCn2c1nc1ccccc12	0	0	-	70.7	0	0	0	-
CCOC(=O)c1cc2c(N)c(C(=O)c3cc(C#N)c(SC)nc3C)sc2nc1C	0	0	-	50	-64	0	0	-
CC1(C)N=C(N)N=C(N)N1c1ccc(Oc2ccc(Cl)cc2)c(Cl)c1	0	0	0	67.1	0	0	50.0	87.8
Cc1c(C(=O)Nc2cccc(Cl)c2)oc2ccc(S(=O)(=O)N3CCC4(CC3)OCCO4)cc12	57.9	0	0	60.5	0	0	67.0	0
Cc1ccc(NC(=O)c2sc3nc(C)nc(N4CCN(c5ccccn5)CC4)c3c2C)c(C)c1	0	0	0	0	0	0	-	-
Cc1cc(C(=O)Nc2cccc3c2O[C@H](CN(C)C(=O)Nc2ccc4c(c2)OCO4)[C@H](C)CN([C@H](C)CO)C3=O)n(C)n1	-	-	0	-	-	-	-	-

Assay outcomes as filed in PubChem.
